# Measurements published in PubChem BioAssay (NCI).
# Compounds without any hit were thinned out: in the full panel of roughly 83,000, 20% have a hit.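 Method: cells in 96-well plates; compound added at one concentration; 48 h incubation; percent growth measured; values under 10 scored active.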 A number with no mark means an inactive call. The source made the active and inactive calls.
# Tested on: HL-60(TB) leukemia
# Assay: NCI-60 one-dose screen, 48 h (100 = growth as untreated, 0 = no growth, -100 = all killed)
# Conditions: 10 µM unless noted
row,Compound,growth
1,O=c1sn(-c2cccc3ccccc23)c(=O)n1Cc1ccccc1,51.2%
2,CCOC(=O)c1ccc2c(c1)c1c(C)c3ccncc3c(C)c1n2C,3.93% (active)
3,NC(=O)/C=C/C(=O)c1c(Cl)cccc1Cl,-21.6% (active)
4,COc1cc(C)cc2oc3oc(=O)c(C(=O)c4cc5cc(Br)ccc5o4)cc3c(=O)c12,103%
5,COc1ccc2nc3cc(Cl)ccc3c(NCCNCC(O)CO)c2c1 (centres undefined),15.6%
6,CC1(C)CC(OCCCC[P+](c2ccccc2)(c2ccccc2)c2ccccc2)CC(C)(C)N1O,-37.4% (active)
7,O=C(COc1ccc(/C=C2\COc3ccccc3C2=O)cc1)Nc1nccs1,-11.4% (active)
8,COc1cc(Cl)cc(-c2nn(-c3cccc(NC(=O)c4ccc(N5CCOCC5)c(C(F)(F)F)c4)c3)cc2-c2ccncc2)c1,2.73% (active)
9,CCOC(=O)c1cc(C(=O)c2ccc(OC)cc2)n2ccc(/C=C/c3cc[n+](CC(=O)c4ccc(OC)cc4)cc3)cc12,0.722% (active)
10,NS(=O)(=O)c1ccc(CN=C2NC(=O)S/C2=C\c2ccc(Br)cc2)cc1,97.5%
11,CCOc1ccc(Nc2ccnc3cc(Cl)ccc23)cc1,-25.6% (active)
12,CCCCn1c(=O)c2c(nc3n2CCCN3CCc2ccc(OCC(=O)NCCN(CC)CC)cc2)n(CCCC)c1=O,67.3%
13,CC(C)(C)OC(=O)CN1CCc2c(sc3ncnc(N/N=C/c4cccc5ccccc45)c23)C1,-9.67% (active)
14,O=C(Nc1cccc2c1C(=O)c1cccc(NC(=O)c3ccc(C(=O)Nc4cccc5c4C(=O)c4cccc(NC(=O)c6ccccc6)c4C5=O)cc3)c1C2=O)c1ccccc1,83.4%
